Measurements published in PubChem BioAssay (EPA / NIEHS).
“And” between values parts separate entries of the source, which are not always exact repeats. Identical values can stand only once. The source made the active and inactive calls. How the source made its calls: active means hit-call score of the fitted dose curve at least 0.9, where 1 is the maximum; inactive means score below 0.9.

What follows are molecules tested on Monocyte Chemoattractant Protein-1 (MCP1), CCL2 (gene 6347) (assay: BSK_hDFCGF_MCP1: BioMAP Diversity Plus: hDFCGF Assay for Monocyte Chemoattractant Protein-1 (MCP1) Biomarker Activity (AID 2284285)). Details: primary human foreskin fibroblasts.
Experimental: BSK_hDFCGF is a cell-based, multiplexed-readout assay that uses foreskin fibroblast, a human skin primary cell, with measurements taken at 24 hours after chemical dosing in a 96-well plate.BSK_hDFCGF_MCP1 is an assay component measured in the BSK_hDFCGF assay. It measures MCP-1 antibody related to regulation of gene expression using ELISA technology.Data from the assay component BSK_hDFCGF_MCP1 was analyzed at the endpoint, BSK_hDFCGF_MCP1, in the positive analysis fitting direction relative to DMSO as the negative control and baseline of activity. Using a type of binding reporter, gain or loss-of-signal activity can be used to understand protein changes. To generalize the intended target to other relatable targets, this assay endpoint is annotated to the 'cytokine' intended target family, where the subfamily is 'chemotactic factor'.
The levels of cell surface (or secreted, indicated by the prefix "s") biomarker endpoints were measured by ELISA. Overt cytotoxicity to cells in confluent adherent cultures (all systems other than the BT system) was assessed by measuring total protein levels using sulforhodamine B (SRB) staining in parallel cultures at the time of biomarker measurements, indicated as SRB endpoints. For proliferation assays for adherent cell types, individual cell types are cultured at sub-confluence and relative cell numbers quantified by SRB staining at time points optimized for each system (48 h: 3C and CASM3C systems; 72 h: BT and HDF3CGF systems; 96 h: SAg system). SRB was performed by staining cells with 0.1% SRB after fixation with 10% TCA and reading wells at 560 nm.Viability and proliferation of PBMC (T cells) was quantified by Alamar Blue reduction for the SAg and BT systems. For PBMC viability (referred to as PBMC Cytotoxicity within the assay endpoint names), cells were plated (75,000/well in a 96-well plate) and then chemical samples added for 1 h before addition of activators, SEB and TSST-1 (20 ng/mL final concentration each). Cells were incubated for 90 h. Then, Alamar Blue (20 uL/well) (Invitrogen, Cat DAL1100) was added for 6 h, and the plates were read with a fluorescence microplate reader at 546/580 nm (excitation/emission). For PBMC proliferation, cells were plated and activated as above but incubated for only 16 h prior to addition of Alamar Blue. Plates were read after 6 h.

Compound | outcome | AC50
C=C(F)C(=O)OC(C(F)(F)F)C(F)(F)F | inactive | 
O=C(O)C(F)(F)OC(F)(F)C(F)(F)OC(F)(F)C(F)(F)C(F)(F)C(F)(F)F | inactive | 
O=S(=O)(O)C(F)(F)C(F)(F)OC(F)(F)C(F)(F)F | inactive | 
c1ccc(OCCOc2ccccc2)cc1 | inactive | 
OCC(F)(OC(F)(F)C(F)(OC(F)(F)C(F)(F)C(F)(F)F)C(F)(F)F)C(F)(F)F (stereo not drawn) |  | 4.79 µM (active) and 2.83 µM (active)
CCCCN(CCO)CCO | inactive | 
CC(=O)c1ccc(C)cc1 | inactive | 
CC(C)CCCC(C)(C)O | inactive | 
C=C(C)C(=O)OCCC(F)(F)C(F)(F)C(F)(F)C(F)(F)C(F)(F)C(F)(F)C(F)(F)C(F)(F)F | inactive | 
CCn1cc(C(=O)O)c(=O)c2ccc(C)nc21 | inactive | 
CC(C)(CO)CO | inactive | 
O=C(O)C(F)(F)C(F)(F)C(F)(F)C(F)(F)C(F)(F)C(F)(F)C(F)(F)C(F)F | inactive | 
CCCO[Si](OCCC)(OCCC)OCCC | inactive | 
